Compound activity: PubChem BioAssay, several laboratories
Rpn11 inh: Rpn11 (PSMD14) deubiquitinase inhibitors, primary screen, biochemical, fluorescence polarization, uHTS | 26S proteasome non-ATPase regulatory subunit 14 (Homo sapiens), O00487 | inhibition, % at 20 µM | human 26S proteasome, Ub4-pepOG fluorescence polarization; 20S core pre-blocked with epoxomicin | actives 0.59% (n = 360,000) | AID 588493, 2011;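 active = inhibition at 20 µM, scaled to each plate's controls, above about 33%, limit read from the data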
TPT1 inhibitor: Candida albicans TPT1 enzyme inhibitors, primary screen, biochemical, fluorescence polarization. tRNA 2'-phosphotransferase TPT1 (Candida albicans SC5314). recombinant caTPT1, FP RNA substrate dephosphorylation. inhibition, % at 5 µM. actives 0.81% (n = 300,000);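 active = inhibition above the mean of all tested compounds plus 3 SD, set per screening campaign, cut at about 24% in these data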;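 note: plate controls were DMSO alone for no effect and ferristatin control at 100 nM for full effect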
PHOSPHO1 inh: PubChem AID 1565. Phosphoethanolamine/phosphocholine phosphatase (Homo sapiens), Q8TCT1. actives 1.1% (n = 290,000). inhibition, % at 13.3 µM. recombinant PHOSPHO1, absorbance phosphatase assay; in the data active = inhibition above about 60%
Fh CTSL1 inh: Fasciola hepatica cathepsin L1 inhibitors, primary screen, counter-screen for PFM18AAP inhibitor project, biochemical, QFRET, fluorogenic peptide substrate. recombinant F. hepatica cathepsin L1, Z-Leu-Arg-MCA fluorescence. inhibition, % at 5.96 µM. actives 0.49% (n = 300,000). AID 1906, 2009;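 active = inhibition above the mean of all tested compounds plus 3 SD, set per screening campaign, cut at about 17% in these data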;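 note: 0% = plate median of test compound wells and 100% = 1 µM Z-Phe-Ala-diazomethylketone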
HNF4A DNA FP: change in binding of human HNF4A to DNA, primary screen, biochemical, fluorescence polarization, FITC-DNA; Hepatocyte nuclear factor 4-alpha (Homo sapiens), P41235; 1 h; activity change, % at 10 µM; actives 0.3% (n = 360,000); in the data active = activity change above about 30%, passing the limit was not always enough
Target sequence (P41235 whole entry, looked up): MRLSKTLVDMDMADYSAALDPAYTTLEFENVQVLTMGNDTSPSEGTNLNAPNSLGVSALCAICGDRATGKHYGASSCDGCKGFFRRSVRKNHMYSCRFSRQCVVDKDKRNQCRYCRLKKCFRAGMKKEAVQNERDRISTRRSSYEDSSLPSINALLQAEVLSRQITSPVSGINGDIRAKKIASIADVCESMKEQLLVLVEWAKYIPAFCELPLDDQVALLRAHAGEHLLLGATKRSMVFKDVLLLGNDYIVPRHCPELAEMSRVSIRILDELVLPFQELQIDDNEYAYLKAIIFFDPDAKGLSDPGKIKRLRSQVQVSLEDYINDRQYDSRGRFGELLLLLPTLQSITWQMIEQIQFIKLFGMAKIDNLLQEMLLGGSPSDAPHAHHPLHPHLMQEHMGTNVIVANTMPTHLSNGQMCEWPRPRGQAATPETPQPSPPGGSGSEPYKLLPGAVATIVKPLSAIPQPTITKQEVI
NRP1-CendR mod: modulators of CendR peptide binding to NRP-1, primary screen, biochemical, fluorescence polarization, uHTS; inhibition, % at 25 µM; FAM-RPARPAR peptide binding to NRP-1; AID 602438, 2012; actives 0.85% (n = 360,000); Neuropilin-1 (Homo sapiens), O14786;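 active = inhibition or corrected inhibition above about 18%, plus a signal ratio from 0.5 to 1.5, limit read from the data, passing the limit was not always enough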
* = called active by the depositor; nt = not tested or not shown. An excerpt weighted towards active compounds, which were near 3.3% of everything screened.

SMILES	Rpn11 inh	TPT1 inhibitor	PHOSPHO1 inh	Fh CTSL1 inh	HNF4A DNA FP	NRP1-CendR mod
CCOc1ccc(NC(=O)C2CCCN(S(C)(=O)=O)C2)cc1 (centres undefined)	-2.1	3.0	nt	-1.1	4.0	-15.5
COc1ccc(CC(=O)N2CCN(C(=O)Cc3ccc(OC)cc3)CC2)cc1	-4.0	1.6	10.9	-0.7	-2.9	-4.8
O=C(Nc1cccnc1)c1ccc(S(=O)(=O)c2ccccc2)cc1	-17.0	-3.7	34.2	-8.8	0.5	-7.3
O=C(O)c1ccc2c(c1)C(=O)N(c1ccccc1-c1ccccc1)C2=O	1.5	-1.0	8.4	0.5	-1.5	4.0
Cc1cc(C(F)(F)F)nn1Cc1n[nH]c(=S)n1-c1cccc(Cl)c1	-1.2	-0.8	84.1*	-3.8	-1.7	14.3
O=C(c1ccccc1OCc1ccccc1Br)N1CCN(c2ncccn2)CC1	0.7	-2.5	1.7	0.3	-3.3	-2.8
CC(=N)c1c(O)cc(C)oc1=O	-2.9	nt	nt	nt	3.4	19.4*
N#Cc1c(N)c2ccccn2c1C(=O)c1ccc(Br)cc1	5.6	0.0	14.1	2.2	0.1	8.5
COc1ccc(-c2sc3ccccc3c2-c2cc(OC)ccc2C=O)cc1	nt	nt	nt	nt	0.4	-0.9
COc1cc(/C=N/n2c(-c3ccc4c(c3)NC(=O)CO4)csc2=Nc2cccc(C)c2)ccc1O	-0.7	-0.6	-1.5	-0.2	5.1	-8.5
Cc1cc(C)nc(SCc2nnc(SCC(=O)Nc3nc(-c4ccccc4)cs3)n2C)n1	-9.6	-2.9	-3.3	-0.6	-1.4	9.4
Cc1ccc(S(=O)(=O)c2ncccc2N)cc1	-4.2	-3.7	32.7	-2.5	1.8	55.5*
CC(CNC(=O)CN1C(=O)NC2(CCCCC2)C1=O)c1ccccc1 (centres undefined)	2.9	nt	nt	nt	-0.7	0.9
CCOc1ccc(C=NNC(=O)c2ccc(-n3cnnn3)cc2)cc1	-0.4	nt	nt	nt	1.2	2.8
CC(C)Cc1ccc(-c2cc3nc(NCC4CC4)ccn3n2)cc1	9.2	nt	nt	nt	-0.6	-4.0
CCC(C)[C@H](NC(=O)[C@@H]1CSC2c3ccccc3C(=O)N21)C(=O)NCc1ccco1 (some centres undefined)	1.0	0.0	32.4	80.6*	-2.0	-3.5
CSCSC1=C(C#N)C(c2ccccc2Cl)C(C(C)=O)=C(C)N1 (centres undefined)	-3.3	1.0	93.2*	4.8	-1.1	5.6
NC(=O)C1=C[C@H](C2CCCCC2)C[C@H](OCc2ccc(CO)cc2)O1	-5.8	-1.8	39.7	3.1	0.4	27.9*
O=C(c1cccc(Br)c1)N1CCN(c2ccc(N3CCOCC3)nn2)CC1	4.3	0.8	nt	18.3*	-0.2	-1.9
C=CCn1c(-c2ccc(Cl)cc2)c[nH]c1=S	-0.8	-1.7	93.5*	0.0	-0.9	-1.1
CN(CC(=O)Nc1cccc(F)c1)C(=O)c1ccccc1CCc1ccccc1	0.9	-2.0	nt	-0.7	0.4	-4.7
Nc1cc(C(=O)O)ccc1Sc1ccccc1C(=O)O	1.7	-3.6	62.8*	4.1	-1.0	2.7
CSC1=N/C(=C\c2ccc(C)s2)C(=O)S1	1.5	2.1	-10.5	1.1	-0.8	2.4
COC(=O)C1=C(C)N(c2ccc(OC)c(OC)c2)C(=O)C1	-0.2	0.4	23.9	19.6*	0.9	-1.1
CC(C)C1C(C#N)=C(N)SC(N)=C1C#N	4.8	16.1	73.3*	-3.2	-1.6	-21.3
SMILES	Rpn11 inh	TPT1 inhibitor	PHOSPHO1 inh	Fh CTSL1 inh	HNF4A DNA FP	NRP1-CendR mod
O=C(CSc1nc2ccccc2c(=O)n1-c1ccc(F)cc1F)Nc1ccc2c(c1)CCC2	6.0	-0.9	-14.7	-0.8	-2.5	22.1*
COc1ccc(N(CC(O)CN2CCCCC2)S(=O)(=O)c2ccc(C)cc2)cc1 (centres undefined)	4.5	-0.1	-20.8	-1.6	-3.9	23.9*
Nc1ccn(CC(=O)NCc2ccc3[nH]ccc3c2)c(=O)n1	-2.7	nt	nt	nt	5.3	32.1*
Cc1ccc(N(CC(=O)NC2CCCC2)C(=O)CCC(=O)Nc2nc(C)cs2)cc1	-5.3	3.0	12.8	-1.0	3.3	6.7
CCCSc1nc2sc3c(c2c(=O)[nH]1)CCN(Cc1ccccc1)C3	65.4*	81.8*	8.2	-1.2	17.2	-151.7
CC(=O)N1CCN(c2ccc(NC(=O)c3cccc(Cl)c3Cl)cc2)CC1	-2.5	-0.9	4.6	-4.8	-1.7	1.2
CCN(CC)c1ccc(NC(=O)c2ccccc2F)cc1	-1.6	-3.4	62.5*	-2.7	-3.1	13.3
N#C/C(=C\c1coc2ccccc2c1=O)C(N)=S	43.7*	0.3	31.7	0.3	15.1	-73.2
O=C1OCC(Cn2c3ccccc3c3ccccc32)O1 (centres undefined)	-4.3	0.3	77.6*	1.2	-18.0	-9.5
O=C(Cc1ccccc1[N+](=O)[O-])OCC(=O)c1ccccc1Br	-2.7	nt	nt	nt	-0.4	-12.0
CCOc1ccc2nc(Cl)c(C3CC(c4ccccc4)=NN3C(=O)c3ccco3)cc2c1 (centres undefined)	nt	-2.7	11.1	0.3	nt	nt
COc1ccc(C)cc1S(=O)(=O)Nc1cc2c3c(c1)C(C)C(=O)N3CCC2 (centres undefined)	-6.8	-3.8	nt	2.5	-2.4	22.6*
COCCNC(=O)c1ccc(Cn2c(=S)[nH]c3cc4c(cc3c2=O)OCO4)cc1	-34.3	-0.9	97.6*	1.6	4.0	-10.7
COC(=O)c1ccccc1N=C(SC)N(C)C	-7.7	-3.1	93.7*	-0.4	-3.6	-3.1
Cc1ccc(C(=O)N/C(=C/c2ccco2)C(=O)OCN2C(=O)c3ccccc3C2=O)cc1	1.8	-1.0	-1.1	43.0*	3.5	-19.6
CN(C)S(=O)(=O)c1ccc(N2CCCC2)c(C(=O)NNC(=O)COc2ccc(Cl)cc2)c1	31.0	-0.5	47.6	-1.9	0.6	20.8
CCC(C)[C@H](NC(=O)[C@@H]1CSC2c3ccccc3C(=O)N21)C(=O)N1CCCCC1 (some centres undefined)	11.0	-1.7	64.9*	13.1	-0.7	7.2
